Calls of active or inactive are those of the source.

The subject of experiment [1] is Plasmodium falciparum Sir2 (PF13_0152, Sir2A). The experiment is described as follows: pfSir2 binders on small-molecule microarrays, primary screen, biochemical, small-molecule microarray, 635 nm fluorescence (AID 1098).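 Also: score merges spot fluorescence intensity with its signal-to-noise ratio.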 To be noted: small-molecule microarray binding, fluorescence 635 nm; higher = more signal.
The nature of experiment [2]: small-molecule microarray binders of probe aDKK1, primary screen, biochemical, biotinylated probe, 635/667 nm fluorescence (AID 1099).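 Also: score merges 667nm spot fluorescence with signal to noise across triplicate slides; reference of the scale not given here.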 The following applies: higher = more signal.
The nature of experiment [3]: small-molecule microarray binders of probe aCHRDL2, primary screen, biochemical, biotinylated probe, 635/667 nm fluorescence (AID 1100). To be noted: higher = more signal.
Experiment [4] is described as follows: splicing luciferase reporter signal modulators, primary screen, spliceosome inhibition project, cell-based, HEK293, splice +/- reporter (AID 1101).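 Also: HEK293 cells carrying a splicing-competent luciferase reporter gene; test concentration not given here.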 The following applies: luminescence, 24 h, higher = more signal, called active from +8 up or from −8 down.
Experiment [5] addresses Fibroblast growth factor 10 (Homo sapiens) (UniProt O15520). In words: FGF10 binders on small-molecule microarrays, primary screen, biochemical, small-molecule microarray, 635 nm fluorescence (AID 1102). To be noted: FGF10 binding, fluorescence 635 nm, higher = more signal.
The test system of experiment [6] is glycogen synthase kinase-3 (GSK3A per assay name; protocol says GSK3B). The experiment is described as follows: GSK3 binders on small-molecule microarrays, primary screen, biochemical, small-molecule microarray, 635 nm fluorescence, GSK3A (AID 1103). Also: the record names both GSK3A and GSK3B. The following applies: small-molecule microarray binding, fluorescence 635 nm; higher = more signal.
Experiment [7] deals with Epidermal growth factor receptor (Homo sapiens) (UniProt P00533). The experiment is described as follows: EGFR binders on small-molecule microarrays, primary screen, biochemical, small-molecule microarray, 635 nm fluorescence (AID 1104).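 Also: score merges 667 nm emission intensity with spot signal to noise over triplicate slides.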 The following applies: EGFR binding, higher = more signal.
Epidermal growth factor receptor (Homo sapiens), sequence (P00533 whole entry, looked up): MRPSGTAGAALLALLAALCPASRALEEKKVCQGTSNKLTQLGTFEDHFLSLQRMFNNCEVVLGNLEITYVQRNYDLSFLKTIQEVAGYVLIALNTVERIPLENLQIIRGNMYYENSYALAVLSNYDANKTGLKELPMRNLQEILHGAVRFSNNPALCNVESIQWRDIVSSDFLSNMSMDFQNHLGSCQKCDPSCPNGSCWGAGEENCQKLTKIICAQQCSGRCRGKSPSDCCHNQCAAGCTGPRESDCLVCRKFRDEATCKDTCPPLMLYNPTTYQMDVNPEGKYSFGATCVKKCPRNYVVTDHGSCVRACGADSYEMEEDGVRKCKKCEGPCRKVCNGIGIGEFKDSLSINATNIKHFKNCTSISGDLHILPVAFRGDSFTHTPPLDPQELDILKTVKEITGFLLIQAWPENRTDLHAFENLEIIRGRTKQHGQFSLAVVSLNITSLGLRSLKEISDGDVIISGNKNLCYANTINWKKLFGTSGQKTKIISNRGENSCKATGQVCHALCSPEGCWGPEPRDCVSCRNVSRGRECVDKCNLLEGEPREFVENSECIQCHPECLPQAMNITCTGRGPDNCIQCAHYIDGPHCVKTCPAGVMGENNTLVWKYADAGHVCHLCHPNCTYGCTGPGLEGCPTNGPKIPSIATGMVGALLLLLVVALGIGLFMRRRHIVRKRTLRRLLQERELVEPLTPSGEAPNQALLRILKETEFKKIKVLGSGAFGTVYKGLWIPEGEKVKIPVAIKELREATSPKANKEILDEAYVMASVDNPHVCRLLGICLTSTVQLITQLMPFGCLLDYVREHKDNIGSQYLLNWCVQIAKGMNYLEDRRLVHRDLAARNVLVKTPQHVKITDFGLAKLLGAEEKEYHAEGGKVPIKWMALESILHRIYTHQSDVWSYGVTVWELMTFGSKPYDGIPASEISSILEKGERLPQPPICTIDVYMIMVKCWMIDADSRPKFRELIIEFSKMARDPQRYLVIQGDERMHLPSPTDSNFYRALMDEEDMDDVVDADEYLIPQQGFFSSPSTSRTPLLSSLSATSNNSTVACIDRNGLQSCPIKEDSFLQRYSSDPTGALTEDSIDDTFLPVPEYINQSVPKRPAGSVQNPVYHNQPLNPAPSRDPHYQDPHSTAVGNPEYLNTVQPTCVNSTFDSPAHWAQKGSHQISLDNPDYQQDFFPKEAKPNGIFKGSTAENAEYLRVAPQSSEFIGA
The target of experiment [8] is Follistatin-related protein 3 (Homo sapiens) (UniProt O95633). In words: FSTL3 binders on small-molecule microarrays, primary screen, biochemical, small-molecule microarray, 635 nm fluorescence (AID 1105).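 Also: score merges emission near 667 nm and signal to noise per printed spot across three slides.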 To be noted: FSTL3 binding, higher = more signal.
Follistatin-related protein 3 (Homo sapiens), sequence (O95633 whole entry, looked up): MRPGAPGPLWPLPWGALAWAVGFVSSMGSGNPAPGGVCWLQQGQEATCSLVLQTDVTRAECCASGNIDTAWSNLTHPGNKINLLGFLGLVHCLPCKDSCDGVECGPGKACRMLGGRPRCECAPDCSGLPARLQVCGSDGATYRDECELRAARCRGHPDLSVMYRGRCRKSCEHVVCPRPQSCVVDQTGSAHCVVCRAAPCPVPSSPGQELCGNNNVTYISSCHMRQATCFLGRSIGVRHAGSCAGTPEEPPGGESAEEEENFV
In experiment [9] the target is Dickkopf-related protein 1 (Homo sapiens) (UniProt O94907). The experiment is described as follows: DKK1 binders on small-molecule microarrays, primary screen, biochemical, small-molecule microarray, 635 nm fluorescence scan (AID 1106).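 Also: score merges emission near 667 nm with signal to noise over three replicate slides.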 To be noted: DKK1 binding, higher = more signal.
Dickkopf-related protein 1 (Homo sapiens), sequence (O94907 whole entry, looked up): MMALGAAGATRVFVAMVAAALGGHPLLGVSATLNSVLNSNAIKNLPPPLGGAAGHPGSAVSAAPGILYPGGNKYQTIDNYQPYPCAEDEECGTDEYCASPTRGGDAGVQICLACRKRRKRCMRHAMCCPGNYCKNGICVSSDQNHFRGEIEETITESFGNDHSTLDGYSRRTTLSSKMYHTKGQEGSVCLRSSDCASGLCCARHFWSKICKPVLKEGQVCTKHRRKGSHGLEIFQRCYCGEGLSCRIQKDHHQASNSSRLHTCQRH
Experiment [10] relates to Inhibin beta A chain (activin A). In words: INHBA (activin A) binders on microarrays, primary screen, biochemical, small-molecule microarray, 635 nm fluorescence scan (AID 1107).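 Also: mouse activin A protein probed at 4.33 µg/mL on printed slides; score merges bound-protein fluorescence near 667 nm with spot signal-to-noise.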 To be noted: small-molecule microarray binding, higher = more signal.

Fibroblast growth factor 10 (Homo sapiens), sequence (O15520 whole entry, looked up): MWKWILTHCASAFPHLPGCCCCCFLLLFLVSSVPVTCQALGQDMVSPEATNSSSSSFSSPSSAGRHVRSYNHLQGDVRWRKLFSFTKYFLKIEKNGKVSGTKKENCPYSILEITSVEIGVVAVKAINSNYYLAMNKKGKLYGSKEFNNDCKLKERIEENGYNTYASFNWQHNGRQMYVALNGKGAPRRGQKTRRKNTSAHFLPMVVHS

`COC(=O)[C@@]1(Cc2ccc(OC)cc2)[C@H]2c3cc(C(=O)N(C)C)n(CCSCCO)c3C[C@H]2CN1C(=O)c1ccccc1`: the composite z-score in experiment [1] was 0.403; in experiment [2], 1.14; in [3], 1.16; in [5] it was 0.448; in experiment [6] it was 0.528; in experiment [7], -0.263. For the same compound, the composite z-score is 0.413 in experiment [8], -0.796 in [9] and 0.737 in experiment [10]. Besides, the z-score in experiment [4] is -2.69 (inactive).

As to `CCOC(=O)C1=CC[C@@H](c2cccc(Cl)c2)N(S(=O)(=O)c2ccc(C)cc2)[C@H]1c1ccc(C#N)cc1`, the composite z-score in experiment [1] stood at 1.06; in experiment [2], 0.855; in experiment [3], 0.252; in experiment [5], 0.841; in experiment [6] it was 1.32; in [7], 0.36. Further, the composite z-score in experiment [8] amounted to 1.41; in experiment [9], 0.49; in experiment [10] it was 0.582. For the same compound, the z-score in experiment [4] was -0.201 (inactive).

On to `COc1ccc(C#Cc2ccc3c(c2)[C@]2(C(=O)N3)[C@H](C(=O)N3CCc4cc(OC)c(OC)cc4C3)[C@H]3C(=O)O[C@H](c4ccccc4)[C@H](c4ccccc4)N3[C@@H]2c2ccc(OCCO)cc2)cc1`, for which the composite z-score in experiment [1] was 1.07; in experiment [2] it was -0.029; in experiment [3], -0.13; in experiment [5], 1.29; in experiment [6] it was 1.27; in experiment [7], 0.504. Besides, the composite z-score was found to be 1.08 in experiment [8], 0.671 in [9] and 0.0787 in experiment [10]. Besides, in experiment [4], the z-score was 0.8 (inactive).

For `CN(C)CCCCCCNC(=O)[C@@H]1C[C@@H]2C(=O)N[C@@H](Cc3ccccc3)C(=O)N2[C@@H]1c1cccc(OCCO)c1`, the composite z-score came out at 1.12 in [1]; 0.182 in experiment [2]; 0.635 in [3]; 0.393 in experiment [5]; 1.31 in [6]; 0.464 in [7]. The composite z-score was 0.721 in experiment [8], 0.872 in experiment [9] and 0.728 in [10]. Moreover, in experiment [4], the z-score was -0.326 (inactive).

With `[N-]=[N+]=NCc1ccccc1C[C@]1(C(=O)NCc2ccccc2)COC(c2ccc(OCCCO)cc2)=N1`, the composite z-score in experiment [1] is 0.518; in experiment [2] it was -0.109; in experiment [3], 0.681; in [5], 0.447; in experiment [6], 0.431; in [7], 0.0245. Also, the composite z-score in experiment [8] was -0.109; in experiment [9], -0.874; in experiment [10] it was 0.743. For the same compound, the z-score in experiment [4] was -0.426 (inactive).

Take `CC(C)(C)OC(=O)CC[C@@]1(C(=O)N2CCOCC2)N=C(c2ccc(OCCCO)cc2)O[C@@H]1c1ccccc1N=[N+]=[N-]`: the composite z-score in [1] worked out at 1.3; in experiment [2] it was 0.981; in experiment [3], 1.04; in [5], 1.33; in experiment [6] it was 0.451; in [7] it was 0.295. Besides, the composite z-score was 1.13 in [8], 0.458 in [9] and 1.03 in experiment [10]. Also, the z-score in [4] is -1.07 (inactive).

For the compound `C=CCC(OC(C)=O)[C@@H]1[C@@H](N(Cc2ccc(-c3cccc(C(F)(F)F)c3)o2)C(=O)Cc2ccc(OC)cc2)c2cc(OCCCO)ccc2N1C(=O)Cc1ccc(OC)cc1` (stereo not given in full), the composite z-score was 0.294 in experiment [1]; -0.22 in [2]; 0.373 in [3]; -0.593 in [5]; -1.7 in experiment [6]; -0.719 in [7]. Further, the composite z-score in experiment [8] was -0.391; in experiment [9], -0.227; in experiment [10], 0.925. The z-score in [4] was -1.94 (inactive).

Consider `O=C1O[C@@H](c2ccccc2)[C@@H](c2ccccc2)N2[C@@H](c3ccc(O)cc3)[C@]3(C(=O)Nc4ccccc43)[C@@H](C(=O)N3CCCCCCC3)[C@H]12`, for which the composite z-score in experiment [1] came out at 2.02; in experiment [2] it was 2.5; in experiment [3], 1.53; in experiment [5] it was 1.03; in experiment [6], 1.32; in experiment [7], 1.27. The values for the composite z-score in experiment [8], in experiment [9] and in experiment [10] were 1.58, 1.56 and 1.98, respectively. In addition, the z-score in experiment [4] was -1.29 (inactive).

With `C[n+]1ccc2ccc(O)cc2c1`, the composite z-score in [1] was -0.0574; in [2] it was -0.147; in experiment [3] it was -0.444; in experiment [5], 1.07; in [6], 0.534; in experiment [7], 1.19. Besides, the composite z-score in experiment [8] is 1.45; in [9], 1.31; in experiment [10], 1.53. In addition, the z-score in experiment [4] is 0.526 (inactive).

Regarding `COc1ccc(CCNC(=O)[C@@]2(C)c3ccccc3C(=O)N(Cc3ccccc3)[C@H]2c2ccc(CO)cc2)cc1`, the composite z-score came to 1.49 in experiment [1]; 0.28 in [2]; 0.376 in experiment [3]; 1.26 in experiment [5]; 0.707 in experiment [6]; 0.433 in experiment [7]. In addition, the composite z-score in experiment [8] came to 1.43; in experiment [9] it was 0.548; in experiment [10], 0.684. The z-score in experiment [4] was -0.278 (inactive).

Take `CO[C@H]1O[C@H](CO)[C@@H](OC(=O)Nc2ccc(C(F)(F)F)cc2)[C@H](OC(=O)Nc2ccccc2)[C@@H]1OC(=O)Nc1ccccc1`: the composite z-score in experiment [1] is 1.02; in experiment [2], -0.442; in [3], 0.144; in experiment [5], 1.07; in [6], 1.23; in [7], 0.74. For the same compound, the composite z-score amounted to 0.743 in [8], 0.295 in [9] and 0.378 in experiment [10]. Further, the z-score in experiment [4] is -0.577 (inactive).

Turning to `C=C(CCCC)/C(=C/C[C@@H](OC(=O)c1ccncc1)c1ccc(CO)o1)c1cc(C(=O)OC)ccc1OC`, the composite z-score in experiment [1] was 1.5; in [2] it was 0.0296; in experiment [3], -0.363; in [5], 0.833; in [6], 1.31; in [7] it was 0.669. The composite z-score in experiment [8] is 1.03; in experiment [9], 0.744; in experiment [10] it was 0.775. In addition, in experiment [4], the z-score was 0.674 (inactive).

For `O=C1O[C@@H](c2ccccc2)[C@@H](c2ccccc2)N2[C@@H](c3ccc(O)cc3)[C@]3(C(=O)Nc4ccc(C#CCCO)cc43)[C@@H](C(=O)O)[C@H]12`, the composite z-score in experiment [1] is 1.67; in experiment [2], 2.56; in [3], 1.64; in experiment [5], 0.472; in [6] it was -0.2; in [7] it was 0.363. The composite z-score in [8] is 1.13; in experiment [9] it was -0.107; in experiment [10] it was 1.76. For the same compound, the z-score in experiment [4] was -0.545 (inactive).

Source of the values: PubChem BioAssay.
